Bioassay records from PubChem.
ELG1 DNA repair – blocks ELG1-dependent DNA repair in HEK293T cells | HEK293T ELG1-luciferase reporter, luminescence, 16 h; DNA damage induced by 5-fluorouridine | Potency, µM (titrated, usually from 46.1 µM), inactives show at the highest dose activity change, negative = inhibition, actives largely listed as inhibitors | hit rate 2.3% among 330,000 | AID 504467; note: potency is the fitted concentration of half-maximal effect; nearly all actives have a fitted effect of over 55% in size
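Cells (2,000 per well) received 5-fluorouridine plus test compound or DMSO and were incubated 16 hr at 37 °C, 5% CO2. Luciferase activity was read by luminescence 30 min after ONE-Glo addition; signal suppression marked inhibition of damage-induced ELG1 function.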
HT1080-NT tox – kills 2HG-producing HT-1080-NT fibrosarcoma cells; HT-1080-NT fibrosarcoma viability, CellTiter-Glo ATP luminescence, 48 h; Potency, µM (highest dose often 46.1 µM), for inactives: top-dose activity, negative = less viability, actives largely listed as cytotoxic; hit rate 1.6% among 360,000; AID 686970;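 note: NT is the 2HG producing partner of a matched IDH1 knockdown line; potency is the fitted concentration of half-maximal effect; 0% = DMSO-treated cells and -100% = media-only wells without cells; nearly all actives have a fitted effect of over 55% in size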
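750 cells/well, RPMI + 5% FBS; 2 h settle, compound pin-transfer, 48 h at 37 degrees C. CellTiter-Glo 10 min RT, luminescence. Normalized to DMSO and media-only wells.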
IL-1B inflam inh – inflammasome signaling inhibition, IL-1 beta readout; activity change, % at 57.5 µM; hit rate 4.7% among 360,000; AID 743279; THP-1 LPS/ATP IL-1B secretion, AlphaLISA, 16 h; active compounds read low; in the data active = activity change below about -50%; inconclusive = mostly about -30% to -49%
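THP-1 cells pretreated 1 hr with compounds (up to 57.5 uM final), then stimulated with LPS (250 ng/mL final) plus ATP (1.25 mM final); secreted IL-1B measured by AlphaLISA after 16 hr, decreased signal indicating inhibition.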
HT1080 IDH1KD tx – HT-1080 IDH1 knockdown cell toxicity (counter line); HT-1080 IDH1 knockdown viability, ATP luminescence, 48 h; Potency, µM (top dose mostly 46.1 µM), for inactives: at the top dose activity, negative = toxicity, most hits filed as cytotoxic; hit rate 2% among 360,000;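 note: potency is the fitted concentration of half-maximal effect; 0% = DMSO wells and -100% = cell-free medium wells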
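In this qHTS, HT-1080 cells depleted of IDH1 are exposed for 48 h at 37 °C to compound titrations. Toxicity is scored from CellTiter-Glo luminescence, with DMSO as full viability and medium alone as none.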
DT40 TDP1 CPT – DT40-hTDP1 cell growth loss with CPT. chicken DT40 Tdp1-/-;hTDP1 cells + 20 nM CPT, ATP luminescence, 48 h. Potency, µM (highest dose often 46.2 µM), for inactives: top-dose activity change, negative = growth inhibition, hits mostly inhibitors. hit rate 12% among 420,000. AID 686979; note: potency is the fitted concentration of half-maximal effect; nearly all actives have a fitted effect of over 55% in size
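Cell growth measured by CellTiter-Glo luminescence after a minimum 48 h, 37 C compound exposure with 20 nM CPT in Tdp1-knockout DT40 cells stably expressing hTDP1, seeded 400/well; qHTS titration format.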
DT40 TDP1 no CPT – qHTS for Inhibitors of human tyrosyl-DNA phosphodiesterase 1 (TDP1): qHTS in cells in absence of CPT | DT40 Tdp1-/- hTDP1 cells, no CPT, ATP luminescence, 48 h | Potency, µM (titrated, usually from 46.2 µM), inactives show top-dose activity change, negative = growth inhibition, most hits filed as inhibitors | hit rate 15% among 420,000 | AID 686978, 2013; note: potency is the fitted concentration of half-maximal effect; nearly all actives have a fitted effect of over 55% in size
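Seeded 400 DT40-hTDP1 cells/well (vehicle DMSO, no 20 nM CPT); pinned compounds; ≥48 hr at 37 °C; CellTiter-Glo luminescence as viability measure.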
Active calls of the source: *. An excerpt weighted towards active compounds, which were near 19% of everything screened. Unless noted, calls come from the whole dose curve; as a rule, active = well fitted curve in the direction sought with a large enough effect; inconclusive = small, poorly fitted or top-dose-only effect, or another doubt; inactive = no such curve, though single readings can be large; an effect the other way counts as inactive or inconclusive. Unless noted, % is set by controls: 0 for no effect and ±100 for the full control effect.

`Cc1ccccc1C(=O)NCC(=O)NNC(=O)c1cccc(Cl)c1` gave ELG1 DNA repair 4.7%, HT1080-NT tox 3.8%, IL-1B inflam inh 11.7, HT1080 IDH1KD tx -1.2%, DT40 TDP1 CPT 5.5% and DT40 TDP1 no CPT inconclusive.
Brc1ccc2nc(-c3ccco3)c(CC3CCCCC3)n2c1 was read as HT1080-NT tox -25.4%, IL-1B inflam inh -4.6, HT1080 IDH1KD tx inconclusive, DT40 TDP1 CPT inconclusive and DT40 TDP1 no CPT inconclusive.
`CCNC(=O)C1(C)CCCN(C(=O)c2ccnc(Cl)c2)C1` (stereo not given) gave HT1080-NT tox 17.4%, IL-1B inflam inh 8.7, HT1080 IDH1KD tx inconclusive, DT40 TDP1 CPT 0.8% and DT40 TDP1 no CPT 4.0%.
For CC(C)C(=O)NNC(=O)c1csc(-c2cccs2)n1 the results were ELG1 DNA repair 7.6%, HT1080-NT tox 29.4%, IL-1B inflam inh -13.3, HT1080 IDH1KD tx 16.9%, DT40 TDP1 CPT 8.1% and DT40 TDP1 no CPT -17.8%.
O=C(c1ccc(Br)o1)N1N=C(c2ccc(Cl)cc2)CC1c1ccco1 (stereo not given) was read as ELG1 DNA repair -4.2%, HT1080-NT tox -9.0%, IL-1B inflam inh inactive, HT1080 IDH1KD tx -19.6%, DT40 TDP1 CPT -18.1% and DT40 TDP1 no CPT inconclusive.
CCCCC(=O)NC(c1ccc([N+](=O)[O-])cc1)c1c(O)ccc2ccccc12 (stereo not given) was read as ELG1 DNA repair 25.9µM*, HT1080-NT tox 16.4µM*, IL-1B inflam inh -59.7*, HT1080 IDH1KD tx inconclusive, DT40 TDP1 CPT 16.4µM* and DT40 TDP1 no CPT 20.6µM*.
O=C1c2ccccc2[C@@H]2C[C@@H](O)[C@H](Nc3ccccc3-c3ccccc3)CCN12 was read as ELG1 DNA repair inconclusive, HT1080-NT tox 1.1%, IL-1B inflam inh -0.9, HT1080 IDH1KD tx -0.7%, DT40 TDP1 CPT inconclusive and DT40 TDP1 no CPT 18.4µM*.
CCOc1ccccc1NC(=O)c1c(NCc2cccs2)sc2c1CCC(C)C2 (stereo not given) was read as DT40 TDP1 CPT inconclusive and DT40 TDP1 no CPT 18.4µM*.
Screening COc1cccc(Cn2c(=O)n(Cc3ccccc3)c(=O)c3c2c2cc(OC)ccc2n3C)c1 returned DT40 TDP1 CPT 0.5% and DT40 TDP1 no CPT 7.9%.
`Cc1ccc(NS(=O)(=O)c2c(C)nc3sccn3c2=O)cc1` gave ELG1 DNA repair -4.9%, HT1080-NT tox 0.0%, IL-1B inflam inh 15.8, HT1080 IDH1KD tx -7.6%, DT40 TDP1 CPT inconclusive and DT40 TDP1 no CPT -26.6%.
Screening O=C(Cc1ccccc1[N+](=O)[O-])NCCCc1ccccc1 returned ELG1 DNA repair 4.0%, HT1080-NT tox -14.7%, IL-1B inflam inh 0.7, HT1080 IDH1KD tx -16.0%, DT40 TDP1 CPT 16.4µM* and DT40 TDP1 no CPT inconclusive.
For CCCOc1ccc2nc(C)c(CCC)c(SC(=N)N)c2c1 the results were ELG1 DNA repair -10.8%, HT1080-NT tox 9.1%, IL-1B inflam inh 7.8, HT1080 IDH1KD tx 11.8%, DT40 TDP1 CPT -4.4% and DT40 TDP1 no CPT inconclusive.
Screening CN(Cc1cccc(Cl)c1)C(=O)C1CSC2(C)CCC(=O)N12 (stereo not given) returned ELG1 DNA repair 2.6%, HT1080-NT tox 11.6%, IL-1B inflam inh 14.8, HT1080 IDH1KD tx 15.8%, DT40 TDP1 CPT 18.4µM* and DT40 TDP1 no CPT 20.6µM*.
`CCN(CC)S(=O)(=O)c1cccc(NC(=O)c2ccc(Sc3nncn3C)c([N+](=O)[O-])c2)c1` gave ELG1 DNA repair inconclusive, HT1080-NT tox 5.1%, IL-1B inflam inh -9.0, HT1080 IDH1KD tx 0.7%, DT40 TDP1 CPT 16.4µM* and DT40 TDP1 no CPT 23.1µM*.
`CCCS(=O)(=O)NC(=O)C1(C)CCN(C(=O)c2ccccc2F)C1` (stereo not given) gave HT1080-NT tox 17.1%, IL-1B inflam inh 14.0, HT1080 IDH1KD tx 0.4%, DT40 TDP1 CPT -19.5% and DT40 TDP1 no CPT -10.7%.
COc1ccc(CC(=O)NO)cc1OC was read as HT1080-NT tox 21.9%, HT1080 IDH1KD tx 22.0%, DT40 TDP1 CPT -0.2% and DT40 TDP1 no CPT -4.4%.
`Cc1ccccc1CNC(=O)C(=O)NCC1CCCN1S(=O)(=O)c1cccs1` (stereo not given) gave ELG1 DNA repair -40.1%, HT1080-NT tox -2.0%, IL-1B inflam inh -4.2, HT1080 IDH1KD tx -4.8%, DT40 TDP1 CPT inconclusive and DT40 TDP1 no CPT inconclusive.
Screening N#CC1=C2N=C(N)c3ccccc3N2C2=C(C(=O)CCC2)C1c1ccccc1F (stereo not given) returned ELG1 DNA repair -5.6%, HT1080-NT tox -3.2%, IL-1B inflam inh -5.3, HT1080 IDH1KD tx -0.3%, DT40 TDP1 CPT 6.6% and DT40 TDP1 no CPT -9.8%.
For CCOCCN1CCN(c2c(C)c(C)nc3cc(-c4cc(OC)cc(OC)c4)nn23)CC1 the results were ELG1 DNA repair 16.4µM*, HT1080-NT tox inconclusive, IL-1B inflam inh inconclusive, HT1080 IDH1KD tx -9.9%, DT40 TDP1 CPT inconclusive and DT40 TDP1 no CPT 25.9µM*.
Screening COc1ccc(CNC(=O)c2ccc3c(c2)N(Cc2ccccc2)C(=O)c2ccccc2S3(=O)=O)cc1 returned DT40 TDP1 CPT inconclusive and DT40 TDP1 no CPT -23.2%.
Screening CCCC(=NCCc1c(C)[nH]c2ccccc12)C1=C(O)CC(c2ccccc2)CC1=O (stereo not given) returned ELG1 DNA repair inconclusive, HT1080-NT tox inconclusive, IL-1B inflam inh 7.5, HT1080 IDH1KD tx 4.61µM*, DT40 TDP1 CPT 0.581µM* and DT40 TDP1 no CPT 1.3µM*.
O=C(Nc1ccncc1)c1ccc(Cl)c(S(=O)(=O)N2CCc3ccccc32)c1 was read as ELG1 DNA repair inconclusive, HT1080-NT tox inconclusive, IL-1B inflam inh inconclusive, HT1080 IDH1KD tx inconclusive, DT40 TDP1 CPT 9.2µM* and DT40 TDP1 no CPT 7.31µM*.
`O=C(NC(=S)Nc1cc([N+](=O)[O-])ccc1O)C1CC1` gave ELG1 DNA repair 17.4%, HT1080-NT tox 27.5%, IL-1B inflam inh 11.0, HT1080 IDH1KD tx -5.4%, DT40 TDP1 CPT -15.4% and DT40 TDP1 no CPT -4.0%.
